# Shown are actives, neighbours in structure and some others; about 9.2% of the full set was active somewhere.
# FLuc modulator = qHTS profiling assay for firefly luciferase inhibitor/activator using purifed enzyme and Km concentrations of substrates (counterscreen for miR-21 project) | purified FLuc, Km substrates, luminescence inhibition | Luciferin 4-monooxygenase (Photinus pyralis), P08659 | AID 588342, 2011 | Potency, µM (series often up to 57.5 µM), for the others: at the highest dose activity change, negative = inhibition, usual class: inhibitors | hit rate 6.9% among 360,000;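 note: plate controls were vehicle for no effect and reference inhibitor for full effect; nearly all actives have a fitted effect of over 55% in size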
# Target sequence (P08659 whole entry, looked up): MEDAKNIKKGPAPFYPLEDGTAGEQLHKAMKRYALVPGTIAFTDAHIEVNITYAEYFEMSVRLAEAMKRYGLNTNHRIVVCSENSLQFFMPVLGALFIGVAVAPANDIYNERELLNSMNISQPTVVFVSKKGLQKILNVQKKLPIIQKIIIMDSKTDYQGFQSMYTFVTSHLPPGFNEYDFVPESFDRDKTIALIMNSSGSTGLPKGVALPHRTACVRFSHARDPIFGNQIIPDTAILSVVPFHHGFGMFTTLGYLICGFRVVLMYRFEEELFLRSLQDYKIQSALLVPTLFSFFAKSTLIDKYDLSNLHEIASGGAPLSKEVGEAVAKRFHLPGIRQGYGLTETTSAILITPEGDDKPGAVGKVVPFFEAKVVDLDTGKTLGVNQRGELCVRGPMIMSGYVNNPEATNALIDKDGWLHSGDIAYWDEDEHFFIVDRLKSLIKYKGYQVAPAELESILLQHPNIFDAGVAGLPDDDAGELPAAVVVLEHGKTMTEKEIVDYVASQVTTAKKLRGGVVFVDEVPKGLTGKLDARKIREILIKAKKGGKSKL
#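 Purified P. pyralis luciferase, 10 nM final, with Km-level 10 uM D-luciferin and 10 uM ATP in 50 mM Tris acetate pH 7.5, 10 mM Mg acetate, 0.01% Tween-20, 0.05% BSA; 6-point qHTS titration about 60 µM downward; luminescence read.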
# Rab9 promoter act = qHTS Assay for Rab9 Promoter Activators; Huh7 Rab9 promoter-luciferase reporter, luminescence, 24 h; Potency, µM (doses to about 9.22 µM), without a hit: at the highest dose activation, negative = inhibition, most hits filed as activators; hit rate 2.8% among 320,000; note: % of control where 0% means no effect; nearly all actives have a fitted effect of over 60% in size
#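 Huh7 reporter line, Rab9 promoter upstream of luciferase. Compound exposure 24 h at 37 °C in reduced-serum medium with 10% FBS. Read-out: luminescence.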
# NPC1 prom act = qHTS Assay for NPC1 Promoter Activators. hit rate 2.4% among 320,000. Potency, µM (series often up to 9.22 µM), for the others: top-dose activation, actives largely listed as activators. Huh7 NPC1 promoter luciferase reporter, 24 h. AID 485313, 2010; note: % of control where 0% means no effect; nearly all actives have a fitted effect of over 60% in size
#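 Huh7 reporter cells (NPC1 promoter driving luciferase) are dosed with compound for 24 h at 37 °C, 5% CO2; luciferase detection reagent is then added and luminescence measured after 10 min at ambient temperature.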
# ELG1 DNA repair = qHTS screen for small molecules that inhibit ELG1-dependent DNA repair in human embryonic kidney (HEK293T) cells expressing luciferase-tagged ELG1 | HEK293T ELG1-luciferase reporter, luminescence, 16 h; DNA damage induced by 5-fluorouridine | Potency, µM (top dose mostly 46.1 µM), inactives show at the top dose activity change, negative = inhibition, actives largely listed as inhibitors | hit rate 2.3% among 330,000; note: % is set by controls: 0 for no effect and ±100 for the full control effect; nearly all actives have a fitted effect of over 55% in size
#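 DMSO vehicle served as the neutral condition. Each well held 2,000 cells given 5-fluorouridine plus compound; after 16 hr at 37 °C/5% CO2, ONE-Glo was added and luciferase measured 30 min later.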
# ELG1 genotox = qHTS screen for small molecules that induce genotoxicity in human embryonic kidney (HEK293T) cells expressing luciferase-tagged ELG1 | HEK293T ELG1-luciferase reporter, luminescence, 16 h | Potency, µM (doses to about 46 µM), without a hit: top-dose activity change, positive = activation, usual class: activators | hit rate 1.3% among 330,000; note: % of control where 0% means no effect; nearly all actives have a fitted effect of over 60% in size
#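 Reporter readout depends on ELG1 protein level, which increases with genetic stress. After 16 hr compound exposure at 37 °C, luciferase activity was quantified using ONE-Glo.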
# SMN2 splice up = qHTS Assay for Enhancers of SMN2 Splice Variant Expression; AID 1458, 2008; Potency, µM (titrated, usually from 46.1 µM), without a hit: at the top dose activity change, positive = activation, usual class: activators; hit rate 2.8% among 210,000; HEK293 SMN2-luciferase splicing reporter, luminescence, 30-36 h; note: % of control where 0% means no effect; nearly all actives have a fitted effect of over 55% in size
#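 HEK293 cells carry an SMN2 […]–luciferase reporter in which exon 7 inclusion puts luciferase in frame. Cells were plated 10-12 h before compound addition, then incubated 30-36 h at 37C. ONE-Glo luminescence was read; sodium butyrate at 4.5 mM final served as control.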
# * marks the source's active call; other numbers are inactive results; ? = inconclusive; . = no result given; [ ] = remark or other dose. Calls come from the whole dose curve; as a rule, active = well fitted curve in the direction sought with a large enough effect; inconclusive = small, poorly fitted or top-dose-only effect, or another doubt; inactive = no such curve, though single readings can be large; an effect the other way counts as inactive or inconclusive. Potency is the fitted concentration of half-maximal effect.
SMILES,FLuc modulator,Rab9 promoter act,NPC1 prom act,ELG1 DNA repair,ELG1 genotox,SMN2 splice up
Cc1cc(C)c(NC(=O)C2CCN(S(=O)(=O)c3c(C)noc3/C=C/c3ccccc3F)CC2)c(C)c1,-5%,.,.,.,.,.
CC1CC(C)CN(C(=O)CCc2ccccc2)C1 (stereo unspecified),0%,1%,0%,?,0%,-6%
COc1cc([N+](=O)[O-])cc(/C=N/NC(=O)c2cncc(Br)c2)c1O,-12%,-3%,-8%,23µM*,5%,.
CCCCNC(=O)CSc1nc2ccsc2c(=O)n1CCCC(=O)NCCc1ccc(S(N)(=O)=O)cc1,2%,-2%,3%,2%,0%,-14%
Cc1ccc(CNC(=O)c2nn(-c3ccc(Cl)cc3)nc2CO)cc1,-2%,.,.,.,.,-16%
C/C(=N\OCc1nc2ccccc2c(=O)n1/N=C/c1cc([N+](=O)[O-])ccc1O)c1ccccc1,24µM*,13%,16%,?,17%,.
COc1ccc(C(=O)n2nnc3ccccc32)cc1OC,?,-5%,-1%,-13%,1%,-3%
Cc1c(C(=O)Nc2ccc3c(c2)OCCO3)cnn1C,11µM*,?,?,?,3.7µM*,.
CN(C)C(=O)N(CCCN1CCOCC1)Cc1cccc2ccccc12,-1%,-16%,-7%,5%,-1%,.
NC(=O)C1CCN(c2nc(-c3cccs3)cs2)CC1,?,24%,28%,?,15%,.
CC(C)CCNC(=O)C(c1ccc(O)cc1)N(Cc1ccco1)C(=O)CCC(=O)Nc1nccs1 (stereo unspecified),2%,-5%,0%,-12%,-11%,.
N#Cc1ccc(-c2ccc(F)cc2)nc1SCC(=O)Nc1sc2c(c1C#N)CCC2,0%,-2%,-6%,6.5µM*,0%,-28%
Cc1ccc2nc(N/C(=N/S(=O)(=O)c3ccc(F)cc3)c3ccccc3)sc2c1,8.5µM*,?,13%,?,15%,?
c1cncc(-c2nnc(-c3cccnc3)nn2)c1,?,5%,16%,?,-4%,-90%
Clc1cccc(CNCCCSc2nnnn2-c2ccccc2)c1,-2%,.,.,.,.,.
O=C(CN1CCC(NC(=O)Nc2ccc(F)cc2)CC1)Nc1ccccc1[N+](=O)[O-],-5%,15%,-2%,18µM*,-8%,.
CC(C)c1ccc(/C=N/NC(=O)c2c(Cl)cnn2C)cc1,0.67µM*,2.8µM*,3.2µM*,?,18µM*,8.9µM*
CN(C)/C=C/C(=O)c1ccc(-c2ccc(Cl)cc2Cl)o1,9.5µM*,4.5µM*,?,?,?,?
Cc1ccc2c(c1)nnn2C1CCN(C(=O)C23CC4CC(CC(C4)C2)C3)CC1,5%,-7%,-1%,23µM*,-4%,-61%
CN(C)S(=O)(=O)N(CC(=O)Nc1ccc2ccccc2c1)c1ccccc1,-20%,-5%,-2%,23µM*,-8%,-5%
COc1ccc(OC)c(/C=C/C(=O)NC2=NCCS2)c1,-13%,27%,?,-1%,-2%,1%
OCCNCCCCOc1ccc(OCc2ccccc2)cc1,11µM*,3.5µM*,?,?,?,16µM*
O=C(Nc1cccc2ccccc12)c1cnccn1,?,4%,-2%,?,21µM*,?
CCCCc1nnc(NC(=O)CCS(=O)(=O)c2ccc(Cl)cc2)s1,-1%,0%,2%,-7%,3%,.
COc1ccc(C(=O)OCc2csc(C)n2)c(O)c1,15µM*,?,?,?,?,2%
SMILES,FLuc modulator,Rab9 promoter act,NPC1 prom act,ELG1 DNA repair,ELG1 genotox,SMN2 splice up
Cc1oncc1C(=O)Nc1ccc(C(F)(F)F)cc1,?,1.4µM*,?,?,?,11µM*
O=C(Cn1nc(-c2ccccc2)nc(Cc2ccccc2)c1=O)Nc1ccccc1,-5%,.,.,.,.,.
COc1cc(Cl)c(NC(=O)CCc2nc3cccnc3n2-c2ccccc2)c(OC)c1,-1%,.,.,.,.,6%
O=C(CSc1cccs1)Nc1ccc2ccccc2c1,21µM*,?,?,?,?,9%
CCOc1ccc(S(=O)(=O)NCc2ccncc2)cc1NC(=O)c1ccccc1,-2%,-26%,-25%,4.1µM*,?,.
COc1ccccc1C(=O)Nc1ccc(C(=O)O)cc1,-13%,-1%,0%,15%,3%,9%
COCCCNC(=S)NNC(=O)c1cc(C2CC2)nc2ccccc12,12µM*,-4%,-1%,-2%,2%,.
Cc1ccc(S(=O)(=O)c2c(O)cc(C)c(NS(=O)(=O)c3ccc(Br)cc3)c2C)cc1,?,.,.,.,.,-38%
O=C1ON=C(c2ccccc2)/C1=C/c1ccco1,?,2%,0%,?,5%,12%
O=C(NCCCN1CCN(c2ccccc2F)CC1)c1ccc2nc(N3CCCCC3)sc2c1,?,.,.,.,.,5.6µM*
Cc1ccc(NC(=O)N/C=C/c2ccco2)cc1,?,2.8µM*,2.8µM*,?,?,14µM*
Cc1cccc(Cc2c(C)nc3nc(SCC(=O)NCc4ccccc4)nn3c2C)c1,-3%,.,.,.,.,-28%
CC(=O)c1ccc(OCC(=O)Nc2ccc3nc(C)sc3c2)cc1,-12%,2%,-9%,4%,0%,5%
Cc1nn(-c2ccccc2)c(Cl)c1/C=N/NC(=O)c1[nH]ncc1Br,0.6µM*,0.4µM*,0.32µM*,?,1.5µM*,.
COc1ccc(C)cc1NC(=O)CN1C(=O)COc2ccc(S(=O)(=O)NC3CCCC3)cc21,-1%,.,.,.,.,.
CN(C)CC#Cc1cncc(C(=O)NNC(=O)Nc2ccc(Cl)cc2)c1,24µM*,2%,4%,0%,0%,.
Cc1noc(C)c1-c1ccc2ncnc(NC3CC3)c2c1,.,.,.,.,.,7.9µM*
CC(NC=O)c1nc2ccccc2n1CCc1ccccc1 (stereo unspecified),-2%,9%,-5%,-7%,-2%,.
O=C(CSc1nnc(NC(=O)c2ccco2)s1)NC1CCCC1,-15%,1%,-2%,25%,1%,16%

# Bioassay records (PubChem)
